Seven molecules from PubChem BioAssay can be followed below.

Broadly, the inhibition is the change of the read-out against control, counted positive when it falls. In general, remaining activity refers to the signal under treatment as a percentage of the control signal. The term IC50 denotes the point on the concentration scale where inhibition reaches its midpoint.

Several values for one entry are separate records, joined by “and”; a condition that tells them apart may be missing. Equal entries are not always repeated. Results filed as inconclusive are left out. For some of these results: Entries with a potency or affinity are not part of this list. Activity calls are given as the source filed them.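 The calls were made as follows, unless noted: active = compounds killing one labelled cell type while sparing the other, by normalised counts and ratio limits, not self-fluorescent; inactive = the rest.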

Assay [1] can be described thus: blockers of polyQ-driven CASP3 activation – cell-based (AID 1583). The note with it: polyglutamine-induced caspase-3 activation, cell assay; stronger effect = higher value;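 tested at 10 µM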.
A short description of assay [2]: yeast 75Q aggregation reduction – 75Q-TubU reporter (AID 1593). The note with it: Yeast 75Q polyglutamine aggregation reporter.
Assay [3] in a line: restoration of touch response, mutant HTT neurons – whole organism, C. elegans mechanosensory neurons, N-terminal huntingtin (AID 1599). The note with it: C. elegans polyQ-huntingtin mechanosensory neurons, stronger effect = higher value.
Assay [4] in a line: blockers of cytochrome c efflux from mitochondria – biochemical, purified mitochondria (AID 1603).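 Also: mouse liver mitochondria challenged with calcium chloride; signal normalized to the plate average as 100%.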 To be noted: stronger effect = lower value.
Assay [5] in a line: polyglutamine aggregate formation blockers (AID 1604). The note with it: polyglutamine-induced protein aggregation inhibition assay; stronger effect = higher value; tested at 2.5 µM.
Assay [6] is described as follows: rescue of PC12 cells from polyQ htt toxicity – LDH release (AID 1610). The note with it: PC12 mutant huntingtin toxicity, final LDH at 4 uM, stronger effect = lower value. (In general: Release of lactate dehydrogenase indicates damage to the cell membrane.)
A short description of assay [7]: glutamate transport activators, MN-1 cells, MN-1 cell line (AID 1612).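 Also: tested at 1 µM final; 0% = mean of DMSO vehicle wells on each plate; positive means more glutamate uptake than control and negative means less.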 To be noted: MN-1 motor neuron cells, stronger effect = higher value.
Assay [8] can be described thus: GFP-Q80 aggregate reduction, neuronal-like cells, cell-based, NGF-treated PC12, GFPQ80 (AID 1614).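 Also: lower means fewer inclusions and 0 means no inclusions at all.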 To be noted: PC12 NGF-treated GFP-polyQ80 inclusion reduction.
Assay [9] can be described thus: 75Q-TubH aggregate inhibition, S. cerevisiae, yeast (AID 1616). To be noted: S. cerevisiae 75Q-TubH polyglutamine aggregation suppression; stronger effect = higher value.
A short description of assay [10]: compounds altering circadian rhythm period length – cell-based, LOPAC library, luminescence reporter (AID 2774; call rule not given here;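 also: values are relative to mean of DMSO wells on each plate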). To be noted: circadian reporter cells, at 7 µM, actives lie on both sides.
Assay [11] deals with Hepatitis C virus NS3 helicase. Briefly: blockers of NS3h binding to ssDNA – biochemical, fluorescence polarization, LOPAC1280 library, primary screen (AID 687035; in the data active = inhibition above about 37%). To be noted: Purified HCV NS3 helicase, Cy5-dT15 ssDNA binding fluorescence polarization; stronger effect = higher value; concentration not given here.
Assay [12] is described as follows: compounds altering Cy5-DNA-NS3h complex signal – biochemical, LOPAC1280, artefact control for HCV NS3 helicase inhibitor project (AID 687037; call rule not given here). The note with it: Cy5-DNA-NS3h complex fluorescence interference counterscreen. (In general: A counterscreen serves to expose hits that act by an unwanted route or on another target.)
A short description of assay [13]: EMT-state selective cytotoxicity in co-culture – imaging, PC-3E GFP, TEM4-18 mCherry, primary screen (AID 1345086).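 As to all read-outs here: cells exposed to compound for 72 h before imaging.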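 As to red/green cell ratio (normalised): normalised mesenchymal count divided by normalised epithelial count so high means epithelial killing.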 The note with it: PC-3E GFP / TEM4-18 mCherry co-culture, imaging cell counts, at 1 µM; for red/green cell ratio (normalised): actives lie on both sides, counts scaled to control wells, 1 = unselective.
The subject of assay [14] is Aerobactin synthetase IucA (Klebsiella pneumoniae). Briefly: inhibition of K. pneumoniae IucA enzyme – biochemical, Tocris library, absorbance (AID 1345561; call rule not given here;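 also: 100% = enzyme without compound and 0% = no enzyme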). To be noted: purified IucA enzyme assay, absorbance (OD) read-out; stronger effect = lower value;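 tested at 8 µM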.
Assay [15] is described as follows: viability loss in pontine glioma line – cell-based, SU-DIPG-XVII, MIPE5.0, CellTiter-Glo, qHTS, dose response (AID 1347060; cut-off not given, nearly all actives have AC50 up to about 26 µM). To be noted: CellTiter-Glo ATP luminescence. (In general: In ATP-based viability assays light output follows the ATP content of the culture.)
Assay [16] can be described thus: viability loss in pontine glioma line – cell-based, JHH-DIPG-1, MIPE4.0, CellTiter-Glo, qHTS, dose response (AID 1347062; cut-off not given, nearly all actives have AC50 up to about 27 µM). To be noted: JHH-DIPG-1 viability, CellTiter-Glo ATP luminescence.
Assay [17] in a line: viability loss in pontine glioma line – cell-based, SU-DIPG-IV, MIPE4.0, CellTiter-Glo, qHTS, dose response (AID 1347063; cut-off not given, nearly all actives have AC50 up to about 30 µM;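 also: compound exposure lasted 48 hours before the viability readout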). To be noted: CellTiter-Glo ATP luminescence.
Assay [18] is described as follows: viability loss in pontine glioma line – cell-based, SU-DIPG-XXV, MIPE5.0, CellTiter-Glo, qHTS, dose response (AID 1347065; cut-off not given, nearly all actives have AC50 up to about 26 µM;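 also: cells exposed to compound for 48 hours before ATP readout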). To be noted: CellTiter-Glo ATP luminescence.
A short description of assay [19]: growth inhibition of DIPG cells – cell-based, MIPE4.0 library, CellTiter-Glo luminescence, qHTS (AID 1347066; cut-off not given, nearly all actives have AC50 up to about 30 µM;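 also: cells exposed to compound for 48 hours before readout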). The note with it: SU-DIPG-VI viability, CellTiter-Glo ATP luminescence.
The nature of assay [20]: JHH-DIPG-1 glioma cell viability, MIPE5.0 library, CellTiter-Glo luminescence, qHTS (AID 1347067; cut-off not given, nearly all actives have AC50 up to about 26 µM;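 also: cells exposed to compound for 48 hours before readout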). The note with it: JHH-DIPG-1 glioma viability, CellTiter-Glo ATP luminescence.
Assay [21] in a line: growth inhibition of DIPG cells – cell-based, MIPE5.0 library, qHTS (AID 1347068; cut-off not given, nearly all actives have IC50 up to about 30 µM;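 also: cells exposed to compound for 48 hours before viability readout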). To be noted: SU-DIPG-XXV viability.
Assay [22] in a line: viability loss with induced miR-34 in A549 – imaging, A549 dox-inducible miR-34, nuclei and caspase counts, primary screen (AID 1347080;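 active = compounds whose cell count with miR-34 switched on is under 0.7 times the count with it off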). The note with it: A549 miR-34 inducible, Hoechst nuclei count, 48 h.
The nature of assay [23]: blockers of cellular phospholipid synthesis – cell-based, LOPAC library, screen 4, primary screen (AID 1347384; call rule not given here). The note with it: animal cells, phospholipid biosynthesis inhibition screen; at 10 µM.
Assay [24] deals with Mitogen-activated protein kinase 7 (Homo sapiens) (UniProt Q13164). Briefly: Gal4-ERK5 driven luciferase induction – cell-based, HTS, primary screen (AID 1508626;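 active = luciferase signal above three times the same-plate solvent-only control wells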;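 also: luciferase driven by Gal4-ERK5 fusion binding five Gal4 sites before minimal TATA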). To be noted: HeLa Gal4-ERK5 transactivation, 18 h, at 5 µM, stronger effect = higher value.
A short description of assay [25]: galactose survival enhancers in mitochondrial complex I cybrids – cell-based, galactose medium, ATP luminescence, primary screen (AID 1645843;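 active = z-score of at least 1.8 in each of two replicates, scored against plate mean and spread of sample wells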;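 also: positive z means more ATP and so rescue of galactose-driven cybrid death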). The note with it: complex I mutant cybrid cells, 72 h, stronger effect = higher value.
[26] abbreviates: measured here: epithelial PC-3E GFP cell survival.
[27] abbreviates: measured here: mesenchymal TEM4-18 mCherry cell survival.
[28] abbreviates: stronger effect = lower value, cell number ratio, induced over uninduced.
[29] abbreviates: measured here: relative caspase fold change +Dox/-Dox.
Where [30] appears, read: measured here: total cells with miR-34 induction, stronger effect = lower value.
Setting [31] is: measured here: total cells without miR-34 induction.

Mitogen-activated protein kinase 7 (Homo sapiens), sequence (Q13164 whole entry, looked up, the tested form may be a part): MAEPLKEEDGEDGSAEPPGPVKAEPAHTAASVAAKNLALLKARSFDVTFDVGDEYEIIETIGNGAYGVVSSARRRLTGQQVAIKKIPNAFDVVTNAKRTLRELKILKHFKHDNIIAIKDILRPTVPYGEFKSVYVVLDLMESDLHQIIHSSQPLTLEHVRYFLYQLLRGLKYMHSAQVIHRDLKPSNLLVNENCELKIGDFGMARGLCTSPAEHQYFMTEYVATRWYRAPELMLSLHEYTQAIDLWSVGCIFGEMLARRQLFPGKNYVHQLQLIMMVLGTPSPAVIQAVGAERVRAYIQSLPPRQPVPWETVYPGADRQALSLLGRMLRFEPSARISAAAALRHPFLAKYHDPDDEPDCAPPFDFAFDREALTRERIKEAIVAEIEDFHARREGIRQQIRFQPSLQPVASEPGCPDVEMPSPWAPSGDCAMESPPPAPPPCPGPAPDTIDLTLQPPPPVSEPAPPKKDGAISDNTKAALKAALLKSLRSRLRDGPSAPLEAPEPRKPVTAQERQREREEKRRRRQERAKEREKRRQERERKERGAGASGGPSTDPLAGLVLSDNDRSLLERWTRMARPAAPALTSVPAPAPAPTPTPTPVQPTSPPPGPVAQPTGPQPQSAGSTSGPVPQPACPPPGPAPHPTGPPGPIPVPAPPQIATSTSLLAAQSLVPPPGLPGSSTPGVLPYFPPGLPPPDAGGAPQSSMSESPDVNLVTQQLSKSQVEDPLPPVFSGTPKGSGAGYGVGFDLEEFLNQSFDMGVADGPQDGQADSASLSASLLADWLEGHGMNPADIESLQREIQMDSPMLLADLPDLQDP

For `NCCCCNCCCN`, the inhibition in [1] was 7.23%; in [11], -2% (inactive). In assay [2], this molecule came in with a score of 1. For the same molecule, the rescue above control in assay [3] is -7.17. The cytochrome c release ratio in [4] is 1.12. The molecule further showed an inhibition of aggregation in assay [5] of 57.8%. The normalised LDH release in assay [6] was 0.936. Also, the glutamate uptake change in assay [7] was -3.1%. For the same molecule, the inclusion score in assay [8] stood at 2. In addition, the aggregation suppression score in assay [9] was 0.846. The period change in [10] is 0.115 h (inactive). Besides, in assay [12], the fluorescence ratio (interference) is 1 (inactive). For the same molecule, the red/green cell ratio (normalised) in assay [13] is 0.89 (inactive). For the same molecule, the normalised cell number was 0.98 in assay [13] (setting [26]) and 0.87 in assay [13] (setting [27]). Moreover, the remaining activity in assay [14] was 101% (inactive). Besides, the call in assay [15], in [16], in assay [17], in assay [18], in [19] and in [20] was inactive. Besides, the molecule was classed as inactive in [23]. For the same molecule, in assay [21], the IC50 is 1.18 nM (active). The fold change is 0.943 (inactive) and 0.936 (inactive) in assay [22] (setting [28]); 1.92 and 0.604 in assay [22] (setting [29]). Besides, the cell count is 9580 and 9960 in assay [22] (setting [30]); 10200 and 10600 in assay [22] (setting [31]). Besides, in [24], the luciferase signal was 48 AU (inactive). Moreover, the z-score in [25] is -0.635 (inactive) and -0.08 (inactive).

Turning to `CCN1CCN(c2c(F)cc3c(=O)c(C(=O)O)cn4c3c2OC[C@@H]4C)CC1`, the red/green cell ratio (normalised) in assay [13] is 0.75 (inactive). The normalised cell number in assay [13] (setting [26]) turned out to be 1.34; in assay [13] (setting [27]) it was 1.

In the case of `CC(C)/C(O)=C1/C(=O)O[C@@H](c2ccoc2)[C@]2(C)C(O)[C@@H](O)[C@@]34OC5(C)OC67CC(C)(C(O)[C@]6(O)[C@@H](O)[C@]3(O5)C12)[C@H](CC(=O)O)C74C` (stereo not given in full), the red/green cell ratio (normalised) in [13] was 1.06 (inactive). The figures for the normalised cell number in assay [13] (setting [26]) and in [13] (setting [27]) were 1 and 1.06, respectively.

On to `COc1cc(O)c2c(=O)c(OC)c(-c3ccc(OC)c(OC)c3)oc2c1`, for which the red/green cell ratio (normalised) in assay [13] is 1.03 (inactive). The normalised cell number in [13] (setting [26]) is 0.82; in assay [13] (setting [27]) it was 0.85.

Turning to `NCCOB(c1ccccc1)c1ccccc1`, in [13], the red/green cell ratio (normalised) is 1.1 (inactive). For the same molecule, the results for the normalised cell number in assay [13] (setting [26]) and in [13] (setting [27]) were 0.8 and 0.89, respectively. The remaining activity in assay [14] is 110% (inactive). The values for the fold change in [22] (setting [28]) and in assay [22] (setting [29]) were 0.925 (inactive) and 0.886, respectively. Moreover, the figures for the cell count in assay [22] (setting [30]) and in [22] (setting [31]) were 8820 and 9540, respectively. In assay [24], the luciferase signal is 120 AU (inactive). Also, the z-score in assay [25] was 1.9 (inactive).

Consider `CC(CC(=O)N1C(=S)SC[C@@H]1c1ccccc1)N1C(=S)SC[C@@H]1c1ccccc1` (stereo not given in full), for which the red/green cell ratio (normalised) in assay [13] was 0.88 (inactive). Moreover, the normalised cell number was determined as 1.18 in assay [13] (setting [26]) and 1.04 in [13] (setting [27]).

Turning to `CCC(CCC(C)[C@H]1CCC2C3CC=C4C[C@@H](OC(C)=O)CC[C@]4(C)C3CC[C@@]21C)C(C)C` (stereo not given in full), the red/green cell ratio (normalised) in assay [13] is 0.94 (inactive). Moreover, the normalised cell number in [13] (setting [26]) was determined as 1.1; in assay [13] (setting [27]) it was 1.03.
